These results are taken from the supplement of paper PMC4723716.

This experiment concerns Plasmodium falciparum NF54 stage V gametocytes. The experiment can be described thus: viability index relative to DMSO control (fraction); higher = less gametocyte killing. Conditions: 2.5 µM, library set: Broad Institute DOS, incubation time: 72 h. The procedure, abridged: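 P. falciparum NF54 stage V gametocytes (serum-free medium, 0.75% gametocytemia, 1.25% hematocrit) were exposed to compound at 2.5 µM for 72 hr at 37°C under low oxygen, then stained with MitoTracker Red CMXRos and saponin for one to two hours. Red particles of 20–70 µm2 in one field per well were counted, and the viability index is that count scaled to the plate mean of solvent-only wells.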

± gives the uncertainty stated by the source. The full ranking holds about 9,900 compounds; the median of “viability index relative to DMSO control” is about 1, and the lowest 2% start at about 0.85. The sample as a whole holds a higher share of the lowest values than the screen did.

Take `C[C@H](CO)N1C[C@H](C)[C@H](CN(C)C(=O)Nc2cccc3ccccc23)Oc2ncccc2C1=O`: the viability index was found to be 0.826 ± 0.021. To `COc1ccc(-c2ccccc2[C@@H]2[C@@H](CO)N(C(=O)NC(C)C)[C@H]2C#N)cc1` belongs 1.1 ± 0.063; to `Cc1ccccc1-c1ccc([C@@H]2[C@@H]3CN(S(=O)(=O)Cc4ccccc4)C[C@H]2N3)cc1`, 0.854 ± 0.034. `CCCC(=O)Nc1ccc2c(c1)C(=O)N(C)C[C@@H](OC)[C@@H](C)CN(Cc1ccc(F)cc1)[C@@H](C)CO2` registered a viability index of 0.941 ± 0.11.

With `CCCC#Cc1cnc2c(c1)C(=O)N([C@@H](C)CO)C[C@@H](C)[C@@H](CN(C)C(=O)Nc1cc(F)ccc1F)O2`, the viability index was 1.02 ± 0.012. As for `CN(C)CC(=O)N1C[C@@H]2N[C@H](C1)[C@@H]2c1ccc(C2=CCCCC2)cc1`, the viability index is 0.898 ± 0.013. Take `COc1ccc2c3c([nH]c2c1)[C@@H](CO)N(C[C@]31CCN(C)CC1)S(=O)(=O)c1ccccc1`: the viability index amounted to 1.04 ± 0.032. `COc1cccc(CN2C[C@@]3(C2)CN([C@@H](CO)c2[nH]c4cc(OC)ccc4c32)C(=O)C2CC2)c1` came in with a viability index of 0.956 ± 0.11. Next, `C[C@@H]1CCCn2cc(nn2)COCCNC1=O`: 0.994 ± 0.094; `CCS(=O)(=O)N1CC[C@@]2(CC1)CN([C@@H](CO)c1[nH]c3cc(OC)ccc3c21)S(=O)(=O)c1ccc(C)cc1`: 0.934 ± 0.052; `COc1ccccc1C#Cc1ccc([C@H]2[C@H]3CN(C(=O)C4CCC4)CCCCN3[C@H]2CO)cc1`: 0.971 ± 0.013. To `CCCC#Cc1cnc2c(c1)C(=O)N([C@@H](C)CO)C[C@@H](C)[C@H](CN(C)C(=O)Nc1cc(F)ccc1F)O2` belongs 1.05 ± 0.041; to `OC[C@H]1[C@@H](c2ccc(C3=CCCC3)cc2)[C@@H]2CN(Cc3ccncc3)CCCCN12`, 0.845 ± 0.14; to `CC(C)NC(=O)Nc1ccc2c(c1)C(=O)N(C)[C@H]1CC[C@@H](CC(=O)NCc3ccc(F)cc3)O[C@H]1CO2`, 0.814 ± 0.17. Next, `C[C@H]1CN([C@@H](C)CO)C(=O)c2cccc(NC(=O)c3cnccn3)c2O[C@H]1CN(C)C(=O)NC1CCCCC1`: 1.01 ± 0.033; `COc1ccc2c3c([nH]c2c1)[C@@H](CO)N(Cc1cc(OC)cc(OC)c1)C[C@]31CN(C1)C(=O)Nc1c(C)noc1C`: 0.974 ± 0.12; `C[C@H]1CN([C@@H](C)CO)C(=O)c2cc(C#Cc3ccccc3)cnc2O[C@H]1CN(C)C(=O)c1ccccc1`: 0.572 ± 0.14. The molecule `CN(C)CC(=O)N1C[C@@H]2N[C@H](C1)[C@H]2c1ccc(-c2ccccc2F)cc1` displayed a viability index of 0.832 ± 0.011. To `C[C@H]1CN([C@@H](C)CO)C(=O)c2c(c3ccccc3n2C)-c2ccccc2CO[C@@H]1CN(C)C(=O)[C@@H](Cc1ccccc1)N(C)C` belongs 1.07 ± 0.11. `Cc1ccc(S(=O)(=O)Nc2cccc3c2O[C@@H](CN(C)C(=O)Nc2ccc(C(F)(F)F)cc2)[C@@H](C)CN([C@H](C)CO)C3=O)cc1` showed a viability index of 1.08 ± 0.061. The molecule `C[C@@H]1CN([C@@H](C)CO)C(=O)c2cc(NS(=O)(=O)c3cccs3)ccc2O[C@@H](C)CCCCO[C@H]1CN(C)C(=O)c1ccncc1` had a viability index of 1.07 ± 0.045. Next, `C[C@H]1CN([C@@H](C)CO)C(=O)c2c(c3ccccc3n2C)-c2ccccc2CO[C@@H]1CN(C)C(=O)NC1CCCCC1`: 1.04 ± 0.11; `COc1ccc2c3c([nH]c2c1)[C@H](CO)N(Cc1nccs1)C[C@]31CCN(Cc2cccnc2)CC1`: 0.946 ± 0.081; `N#C[C@H]1[C@@H](c2ccccc2-c2cccc(F)c2)[C@H](CO)N1S(=O)(=O)c1cccc(F)c1`: 1.17 ± 0.1. To `C[C@@H]1CN([C@H](C)CO)S(=O)(=O)c2ccc(C#Cc3cccc(F)c3)cc2O[C@H]1CN(C)S(=O)(=O)c1cn(C)cn1` belongs 0.803 ± 0.052; to `COc1ccc2c3c([nH]c2c1)[C@H](CO)N(Cc1ccc(Cl)cc1)C[C@]31CCN(Cc2nccs2)CC1`, 0.884 ± 0.047.

For `CCC(=O)NC[C@H]1[C@@H](c2ccc(-c3ccc(C#N)cc3)cc2)[C@@H](CO)N1CCC(F)(F)F`, the viability index is 1.01 ± 0.028.

`N#C[C@H]1[C@@H](c2ccccc2)[C@@H](CO)N1C(=O)c1ccc2c(c1)OCO2` displayed a viability index of 1.08 ± 0.022. To `Cc1ccc(S(=O)(=O)N2CC[C@@H]3[C@H]2c2cc(-c4cccc(C(=O)N(C)C)c4)ccc2N[C@@H]3CO)cc1` belongs 0.885 ± 0.055; to `O=C(c1cccc(F)c1)N1CC2(C1)[C@H](c1ccccc1)[C@@H](CO)N2Cc1ccccn1`, 1.13 ± 0.11; to `O=C(N[C@@H]1CC[C@H](CC(=O)N2CCOCC2)O[C@H]1CO)c1cccc(F)c1`, 1.07 ± 0.062. As for `CC(C)(C)[S@](=O)N1Cc2cc(C(=O)NCc3ccccn3)nc(-c3cccc(-c4ccccc4F)c3)c2[C@@H]1CCO`, the viability index was determined as 0.955 ± 0.08. Next, `O=C(CN1CCOCC1)N[C@H]1CC[C@H](CCn2cc(C3CC3)nn2)O[C@@H]1CO`: 1.16 ± 0.021; `COc1ccc2c3c([C@@H](CO)N(C[C@]33CN(C3)C(=O)Nc3cccc(F)c3)C(=O)C3CCOCC3)n(C)c2c1`: 1.06 ± 0.05.

As for `CC(C)C#Cc1ccc([C@H]2[C@H]3CN(C(=O)Cc4ccccc4)CC(=O)N3[C@H]2CO)cc1`, the viability index was 1.045 ± 0.0096. For `C[C@H](CO)N1C[C@H](C)[C@H](CN(C)C(=O)Nc2cccc(C(F)(F)F)c2)OCc2cn(nn2)CCCC1=O`, the viability index was determined as 1.01 ± 0.036. In the case of `CC(C)NC(=O)N1Cc2cc(C(=O)NC3Cc4ccccc4C3)nc(-c3cccc(-c4cccnc4)c3)c2[C@H]1CCO`, the viability index was found to be 0.764 ± 0.091. In turn, `Cc1noc(C)c1S(=O)(=O)N(C)C[C@@H]1Oc2c(NC(=O)c3ccc(-c4nccs4)cc3)cccc2C(=O)N([C@@H](C)CO)C[C@@H]1C` yielded a viability index of 0.955 ± 0.036.
